# Screens as filed in PubChem BioAssay.
# An excerpt weighted towards active compounds, which were near 2.4% of everything screened.
# AmpC nodet inh: blocks E. coli AmpC beta-lactamase in absence of detergent | P00811 | AID 585 | 1.8% of 71,000 active | AmpC nitrocefin hydrolysis, absorbance 480 nm, no detergent | Potency, µM (highest dose often 28.7 µM), for inactives: at the top dose activity change, negative = inhibition; further: % of control where 0% means no effect
# Target sequence (P00811 whole entry, looked up): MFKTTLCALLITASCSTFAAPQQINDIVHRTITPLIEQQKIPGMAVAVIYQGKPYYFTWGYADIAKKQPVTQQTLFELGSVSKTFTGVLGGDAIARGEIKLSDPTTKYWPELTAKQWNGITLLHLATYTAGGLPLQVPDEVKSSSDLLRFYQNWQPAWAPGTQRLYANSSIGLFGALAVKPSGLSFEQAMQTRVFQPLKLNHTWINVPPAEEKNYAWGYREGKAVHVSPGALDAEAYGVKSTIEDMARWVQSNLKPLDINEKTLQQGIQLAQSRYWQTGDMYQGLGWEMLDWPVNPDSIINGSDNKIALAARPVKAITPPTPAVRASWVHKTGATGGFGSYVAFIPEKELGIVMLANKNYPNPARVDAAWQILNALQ
#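 AmpC in 20 mM phosphate buffer pH 7.0 was preincubated 15 min at room temperature with compounds. Nitrocefin (800 uM stock) was then added and hydrolysis followed at 480 nm every 20 s for 4 min.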
# Anthrax LT inh: inhibitors of anthrax lethal toxin internalization; 0.67% of 70,000 active; Potency, µM (series often up to 40 µM), inactives show at the highest dose activity change, negative = inhibition, hits mostly inhibitors; Cells, anthrax lethal toxin internalization, FRET ratio (460/530); further: on the % scale 0 is the no-effect control and ±100 the full control effect; nearly all actives have a fitted effect of over 50% in size
# SmPrx2 inh: inhibitors of Schistosoma mansoni peroxiredoxin 2; S. mansoni Prx2 activity coupled to TGR/GSH (TGR is thioredoxin glutathione reductase), NADPH fluorescence loss, qHTS; Potency, µM; AID 448; 0.07% of 65,000 active
#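 Purified S. mansoni TGR and Prx2 in pH 7.4 phosphate buffer with EDTA and Tween-20 were preincubated with compounds for 15 min. Further NADPH/GSH was added, then a 2.5 mM H2O2 aliquot initiated turnover, followed kinetically by NADPH fluorescence.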
# AmpC inh det: blocks E. coli AmpC beta-lactamase in presence of detergent; P00811; purified AmpC, nitrocefin hydrolysis with detergent; Potency, µM (doses to about 28.7 µM), for the others: top-dose activity change, negative = inhibition; 0.09% of 71,000 active; AID 584; active means well fitted curve in the direction sought with a large enough effect; inconclusive means small, poorly fitted or top-dose-only effect; further: on the % scale 0 is the no-effect control and ±100 the full control effect
#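 E. coli AmpC (5.3 nM) in 20 mM phosphate pH 7.0 with 0.01% Triton X-100, preincubated 15 min RT with compound; nitrocefin (2 uL of 800 uM stock) hydrolysis followed by 480 nm absorbance every 20 s over 4 min.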
# An asterisk follows results filed as active; ? = inconclusive; nt = no result shown; [ ] = another dose, or the depositor's remark. Unless noted, the call rests on the fitted dose curve. Potency means the concentration at half of the fitted maximal effect.
SMILES,AmpC nodet inh,Anthrax LT inh,SmPrx2 inh,AmpC inh det
Cc1oc(-c2cccs2)nc1CS(=O)CC(=O)NCCc1ccccc1 (stereo not drawn),10%,-15%,>57,7%
O=C(CCCOc1ccccc1)Nc1nnc(C2CCCO2)s1 (stereo not drawn),10µM*[single pt active],0%,>57,13%
C[C@@]12CC[C@H](O[C@@H]3O[C@H](CO)[C@@H](O)[C@H](O)[C@@H]3O)C[C@@H]1CC[C@H]1[C@H]2CC[C@@]2(C)[C@@H](C3=CCOC3=O)CC[C@]12O,-1%[5.75 µM],-2%[8 µM],>57,-4%[5.75 µM]
O=S(=O)(c1ccc2c(c1)OCCO2)N1CCC(c2nc3ccc(Cl)cc3[nH]2)CC1,-24%,13µM*,>57,0%
O=c1cc(-c2ccc(Cl)cc2)[nH][nH]1,-5%,12%,>57,-1%
CCCCN1C(=O)C(O)(CC(=O)c2ccco2)c2cc(Br)ccc21 (stereo not drawn),2.5µM*[single pt active],?,>57,12%
CCN(CC)CCCNC(=O)c1cc2c(-c3ccc(Cl)cc3)nn(C)c2s1,4µM*[single pt active],2.5µM*,>57,14%
CC[C@@]12CCCN3CC[C@@]4(c5ccc(OC)c(O)c5N(C(C)=O)[C@H]4CC1)[C@H]32,10%,7%,>57,-2%
NC(=O)SCC(=O)Nc1ccc(Cl)c(Cl)c1,5µM*,-11%,nt,8%
Cc1ccc(S(=O)(=O)NCc2ccncc2)cc1,-8%,-3%,>57,-5%
Cc1ccc(-n2ncc3c(=O)[nH]c(SCC(=O)N4CCN(c5ccccc5)CC4)nc32)cc1,13µM*[single pt active],-6%,>57,5%
Cn1cccc1Cc1nnc(SCC(=O)NC2CCCC2)n1-c1ccc(F)cc1,4µM*[single pt active],-24%,>57,15%
Nc1cccc2cc(S(=O)(=O)Nc3ccc(C(=O)O)cc3)ccc12,-13%[5.75 µM],-3%[8 µM],>57,-7%[5.75 µM]
COc1ccc2c3c1O[C@@H]1C(=O)CC[C@@]4(O)[C@@H](C2)N(CC2CC2)CC[C@]314,12%,-3%,>57,0%
CC(=O)n1cc(-c2ccncc2)c2ccccc21,3.2µM*[single pt active],15%,>57,10%
C=CCN1CCc2cccc3c2[C@@H]1Cc1ccc(O)c(O)c1-3,-13%,?,>57,0%
CCOC(=O)C(C(=O)OCC)c1cc(Br)c2noc3c2c1C(=O)c1ccccc1-3,-4%,?,0.53*,3%
COc1cccc(C2CC(=O)N3CN(c4cccc(Cl)c4C)CSC3=C2C#N)c1OC (stereo not drawn),4µM*[single pt active],?,nt,13%
COc1ccc(C2C(C(C)=O)=C(O)C(=O)N2CCO)c(OC)c1 (stereo not drawn),-3%,-21%,>57,-3%
O=C(NCCN1CCN(C(=O)Nc2ccccc2)CC1)Nc1ccccc1,4µM*[single pt active],-15%,>57,12%
CCOC(=O)C1CCN(c2c(N3CCN(c4ccccc4OC)CC3)c(=O)c2=O)CC1,11%,-6%,>57,7%
COC(=O)[C@H]1[C@@H]2C[C@H]3c4[nH]c5ccccc5c4CCN3C[C@@H]2CC[C@@H]1O,32%,-4%,>57,1%
COC(=O)[C@H](N)CCCN=C(N)N[N+](=O)[O-],-14%,4%,>57,-3%
COc1ccc([C@@H]2OC[C@]3(COC(C)=O)[C@H](C)C=C(C)[C@@H]2[C@H]3C)cc1,58%,?,>57,0%
COC(=O)[C@H](N)Cc1ccc(Cl)cc1,-5%,2%,>57,-1%
SMILES,AmpC nodet inh,Anthrax LT inh,SmPrx2 inh,AmpC inh det
O=C1C2CC=CCC2C(=O)N1CC1CCCO1 (stereo not drawn),-11%,-12%,>57,-2%
C#C[C@H](N)CCC(=O)O,0%,0%,>57,0%
CNC(=O)c1ccc2snnc2c1,4µM*[single pt active],3%,>57,10%
O=C(Nc1ccccc1)N1CCN(Cc2ccc3c(c2)OCO3)CC1,4µM*[single pt active],7%,>57,13%
CCOc1ccc(N(CC(=O)N2CCc3ccccc32)S(=O)(=O)c2c(C)noc2C)cc1,3.2µM*[single pt active],?,>57,17%
Oc1ccc(Nc2nc(N3CCCC3)c3ccccc3n2)cc1,?,13µM*,>57,30%
[Cl-].[Cl-].[Hg+2],1.3µM*,?,nt,13µM*
O=C1OC2(c3cc(Br)c(O)c(Br)c3Oc3c2cc(Br)c(O)c3Br)c2c(Cl)c(Cl)c(Cl)c(Cl)c21,-21%,?,nt,2%
N#Cc1c(N)oc(-c2ccc3c(c2)OCO3)c1-c1ccc2c(c1)OCO2,10µM*,5%,>57,-2%
Cn1c(Cn2c(=O)sc3ccccc32)nnc1SCc1ccccn1,11%,-2%,>57,1%
CCCCN(C)S(=O)(=O)c1ccc(C(=O)Nc2nnc(-c3cccs3)o2)cc1,16µM*,-4%,>57,-1%
COc1ccc(-c2coc3ccc(O[C@@H]4O[C@@H](COC(C)=O)[C@@H](OC(C)=O)[C@@H](OC(C)=O)[C@H]4OC(C)=O)c(OC(C)=O)c3c2=O)cc1,71%,-7%,>57,2%
COc1ccc(CNC(=O)c2nnn(Cc3ccc(OC)cc3)c2N)cc1,2.5µM*[single pt active],-8%,>57,12%
Cc1nc2ccc(S(=O)(=O)NCC(=O)N3CCC(N4CCCCC4)CC3)cc2s1,-8%,-14%,>57,-4%
Cc1onc(-c2ccccc2)c1C(=O)Nc1ccc2c(c1)OCO2,-6%,-13%,nt,4%
CC(C)OC(=O)Nc1ccc(Oc2c(F)c(F)c(F)c(F)c2F)cc1,16µM*[single pt active],nt,>57,-2%
N#CC(Cl)Cl,-8%,-5%,nt,11%
COc1ccc(-c2cc3ccccc3n2CC(O)CN2CCOCC2)cc1 (stereo not drawn),144%,-3%,>57,10%
CC(=O)c1ccc(NC(=O)c2cc(CC(C)C)on2)cc1,4µM*[single pt active],-16%,>57,11%
COc1ccc(NC(=O)NCCCN2CCCC2=O)cc1,4µM*[single pt active],-2%,>57,11%
CN1CCN(C2=C(Cl)C(=O)N(c3ccc(Cl)c(Cl)c3)C2=O)CC1,-13%,7.9µM*,nt,-2%
Cc1ccc(NC(=O)NCCCN2CCOCC2)cc1,-4%,-4%,>57,-5%
N#CC(C#N)=NNc1ccc2cn[nH]c2c1,-1%[5.75 µM],-11%[8 µM],nt,-4%[5.75 µM]
COc1ccc(-c2nc(CS(=O)CC(=O)NCC3CCCO3)c(C)o2)cc1 (stereo not drawn),4µM*[single pt active],9%,>57,12%
Cc1c(C(=O)NCc2ccc3c(c2)OCO3)oc2ccc(S(=O)(=O)N3CCC(C)CC3)cc12,4%,-14%,>57,-5%
COC(=O)CN(c1ccc(C(C)C)cc1)S(=O)(=O)c1c(C)[nH]c(=O)[nH]c1=O,4µM*[single pt active],-12%,>57,14%
CC[C@@H]1[C@@H]2Cc3ccc(O)cc3[C@@]1(CC)CCN2C,1%[5.75 µM],?,>57,-2%[5.75 µM]
Cc1cc(C)cc(N(CC(=O)N2CCN(Cc3ccccc3)CC2)S(=O)(=O)c2c(C)noc2C)c1,4µM*[single pt active],-1%,>57,11%
CCC(C)Sc1nnc(Cc2cc(=O)[nH]c(=O)[nH]2)n1-c1ccc(OC)cc1 (stereo not drawn),3.2µM*[single pt active],-12%,>57,13%
